From PubChem
This is one part of a sample in which hits are shown more often than they occur.
IDE exosite FP – displaces the probe from the exo-site of human IDE | P14735 | purified IDE, FL-6b probe fluorescence polarization; stronger effect = lower value | z-score at 20 µM | hit rate 6.3% among 17,000 | AID 1259349;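 active = z-score of -3 or lower, meaning strong loss of probe binding signal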;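 also: His-tagged human IDE residues 42-1019 made in E. coli with 30 nM FL-6b probe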
Numbers without * were called inactive; ! = not active in a repeat.

SMILES	IDE exosite FP
COc1cccc(CN2CCCCN3[C@H](C2)[C@H](c2ccc(-c4cccnc4)cc2)[C@@H]3CO)c1	-0.959
Cc1ccccc1-c1ccc([C@@H]2[C@H](CO)N3CCCCN(C(=O)Nc4ccccc4)C[C@@H]23)cc1	-5.05*
O=C(NCC1CCCCC1)[C@@H]1[C@@H](CO)[C@@H]2Cn3c(cccc3=O)[C@H]1N2C(=O)c1ccncc1	0.477
CS(=O)(=O)N1CCCCN2[C@H](C1)[C@@H](c1ccc(C#Cc3ccccn3)cc1)[C@@H]2CO	-3.32*
CCS(=O)(=O)N1CCCCN2[C@H](CO)[C@H](c3ccc(-c4ccccc4C)cc3)[C@H]2C1	-8.34*
CCC(=O)N1CC(=O)N2[C@H](C1)[C@@H](c1ccc(C#Cc3cccc(OC)c3)cc1)[C@@H]2CO	-6.54*
CN(C)C(=O)c1cccc(-c2ccc([C@@H]3[C@@H](C#N)N(C(=O)C4CCCCC4)[C@@H]3CO)cc2)c1	4.17
OC[C@H]1[C@@H](c2ccc(-c3ccc(F)cc3)cc2)[C@H]2CN(Cc3ccncc3)CCCCN21	3.99
O=C(c1cccc(F)c1)N1CC(=O)N2[C@@H](CO)[C@@H](c3ccc(C#Cc4ccc(F)cc4)cc3)[C@@H]2C1	-0.896
Cc1ccccc1-c1ccc([C@@H]2[C@H](CO)N3CCCCN(C(=O)Nc4ccc(F)cc4)C[C@@H]23)cc1	-10.6*
CN(C)C(=O)c1cccc(-c2ccc(C3[C@H]4CNC[C@@H]3N4S(=O)(=O)c3ccccc3F)cc2)c1 (stereo partly drawn)	0.562
COc1cccc(S(=O)(=O)N2C[C@@H]3N[C@H](C2)C3c2ccc(-c3ccccc3F)cc2)c1 (stereo partly drawn)	0.572
O=C(Nc1ccc(C(F)(F)F)cc1)N1[C@@H]2CNC[C@H]1C2c1ccc(-c2ccccc2F)cc1 (stereo partly drawn)	0.598
N#C[C@@H]1[C@@H](c2ccc(-c3ccccc3F)cc2)[C@H](CO)N1C(=O)C1CCC1	2.1
CCCC#Cc1ccc([C@@H]2[C@H](CO)N3C(=O)CN(C(=O)c4cccnc4)C[C@@H]23)cc1	0.553
O=S(=O)(c1ccccc1)N1CCCCN2[C@H](CO)[C@H](c3ccc(C#Cc4ccccn4)cc3)[C@H]2C1	-3.19*
COc1ccccc1C#Cc1ccc([C@@H]2[C@@H](CO)N(C(=O)C3CCC3)[C@H]2C#N)cc1	-4.23*
CN(C)C(=O)C[C@H]1C=C[C@H](NC(=O)c2ccc(F)cc2)[C@H](CO)O1	2.03
COc1ccc(S(=O)(=O)Nc2ccc3c(c2)OC[C@H](C)NC[C@@H](C)[C@@H](OC)CN(C)C3=O)cc1	-0.735
Cc1ccccc1-c1ccc(C2[C@@H]3CN(S(=O)(=O)Cc4ccccc4)C[C@H]2N3)cc1 (stereo partly drawn)	-2.38
COc1ccccc1-c1ccccc1[C@@H]1[C@@H](C#N)N(C(=O)CN(C)C)[C@H]1CO	-0.25
O=C(C1CCCCC1)N1CC(=O)N2[C@H](C1)[C@H](c1ccc(-c3ccccc3F)cc1)[C@@H]2CO	-0.709
Cc1cccc(S(=O)(=O)N2CCCCN3[C@@H](CO)[C@@H](c4ccc(-c5cccnc5)cc4)[C@@H]3C2)c1	-3.26*
C[C@H](CO)N1C[C@H](C)[C@@H](CN(C)Cc2ccncc2)OCCCC[C@H](C)Oc2ccc(NC(=O)Cc3ccccc3)cc2C1=O	-0.647
CS(=O)(=O)N1CCCCN2[C@H](CO)[C@@H](c3ccc(C4=CCCC4)cc3)[C@H]2C1	5.12
SMILES	IDE exosite FP
O=C(Cc1ccccn1)N1CC2(C1)[C@@H](c1ccccc1)[C@H](CO)N2C(=O)c1ccncc1	-3.56*
COc1cccc(-c2ccccc2[C@@H]2[C@H](C#N)N(C(=O)Cc3ccccc3)[C@H]2CO)c1	0.948
COCC(=O)N1CC(=O)N2[C@@H](CO)[C@@H](c3ccc(C#CC4CCCC4)cc3)[C@@H]2C1	2.67
C/C=C/c1ccc([C@H]2[C@@H](CO)N3C(=O)CN(C(=O)Cc4cccnc4)C[C@@H]23)cc1	-1.66
N#C[C@H]1N[C@H](CO)[C@@H]1c1ccc(-c2ccccc2F)cc1	-4.36*
COCC(=O)N1[C@@H](CO)[C@@H](c2ccc(-c3ccccc3OC)cc2)C12CN(C(C)=O)C2	0.229
CC(C)C#Cc1ccc([C@@H]2[C@H]3CN(C(=O)Cc4cccnc4)CC(=O)N3[C@H]2CO)cc1	-1.28
CO[C@H]1CN(C)C(=O)c2ccc(NC(=O)C3CC3)cc2OC[C@H](C)N(C(C)=O)C[C@@H]1C	-1.18
N#C[C@H]1[C@@H](c2ccc(/C=C/c3ccccc3)cc2)[C@@H](CO)N1C(=O)Cc1ccccn1	-3.72*
O=S(=O)(c1ccccc1)N1CCCCN2[C@H](CO)[C@H](c3ccc(C#Cc4ccccc4)cc3)[C@@H]2C1	3.68
C/C=C/c1ccc([C@@H]2[C@H](CO)N(C(=O)c3ccccc3)C23CN(C(C)=O)C3)cc1	1.05
OC[C@H]1[C@@H](c2ccc(-c3ccccc3)cc2)[C@@H]2CN(CCC(F)(F)F)CCCCN12	-0.541
O=C(Nc1cccc(F)c1)N1CCCCN2[C@H](C1)[C@H](c1ccc(C#Cc3ccccc3)cc1)[C@@H]2CO	2.64
N#C[C@@H]1[C@@H](c2ccc(-c3ccccc3F)cc2)[C@@H](CO)N1C(=O)C1CCC1	1.22
CN1c2ccc(Br)cc2[C@@H]2[C@@H](CCN2C(=O)Cc2ccccc2)[C@H]1CO	1.59
CC(=O)N1[C@H](CO)[C@@H](c2ccccc2)C12CN(Cc1ccc(Cl)cc1)C2	0.0237
Cc1cccc(-c2ccc([C@H]3[C@@H](CO)N4CCCCN(CCC(F)(F)F)C[C@H]34)cc2)c1	-3.62*
CC(=O)N1CCCCN2[C@H](CO)[C@@H](c3ccc(C#Cc4ccccc4F)cc3)[C@H]2C1	-5.25*
COCC(=O)NC[C@H]1[C@@H](c2ccc(C3=CCCC3)cc2)[C@H](CO)N1C(=O)C1CC1	5.68
O=C(C1CCC1)N1CC(=O)N2[C@H](CO)[C@@H](c3ccc(-c4ccccc4F)cc3)[C@H]2C1	2.4
Fc1ccccc1CN1[C@@H]2CNC[C@H]1C2c1ccc(-c2ccncc2)cc1 (stereo partly drawn)	0.883
OC[C@H]1[C@H](c2ccc(/C=C/c3ccccc3)cc2)[C@H]2CN(Cc3cccnc3)CCCCN21	-1.86
N#C[C@H]1[C@@H](c2ccccc2)[C@@H](CO)N1S(=O)(=O)Cc1ccccc1	4.8
O=C(Nc1ccccc1F)N1CCCCN2[C@H](C1)[C@@H](c1ccc(C3=CCCC3)cc1)[C@@H]2CO	5
CO[C@@H]1CN(C)C(=O)c2cc(NS(=O)(=O)c3cccc(Cl)c3)ccc2OC[C@@H](C)NC[C@H]1C	-0.924
SMILES	IDE exosite FP
COCCN(C[C@H]1[C@H](c2ccccc2)[C@@H](CO)N1C(=O)C1CCC1)C(C)=O	3.4
Cc1cccc(S(=O)(=O)N2C[C@@H]3N[C@H](C2)C3c2ccc(-c3ccccc3F)cc2)c1 (stereo partly drawn)	2.53
COc1cccc(NC(=O)N2[C@@H]3CNC[C@H]2C3c2ccc(-c3cccc(OC)c3)cc2)c1 (stereo partly drawn)	-7.29*!
OC[C@@H]1Nc2ccc(C#Cc3ccc(F)cc3)cc2[C@H]2[C@@H]1CCN2Cc1ccc2c(c1)OCO2	0.714
CC(C)(O)C#Cc1ccc([C@@H]2[C@H]3CN(S(C)(=O)=O)CCCCN3[C@H]2CO)cc1	-0.898
Cc1ccccc1-c1ccc([C@H]2[C@H]3CN(S(C)(=O)=O)CCCCN3[C@H]2CO)cc1	-0.857
CN1CCCCN2[C@H](C1)[C@H](c1ccc(-c3ccc(F)cc3)cc1)[C@@H]2CO	0.111
N#C[C@@H]1[C@H](c2ccc(C3=CCCCC3)cc2)[C@H](CO)N1S(=O)(=O)c1cccc(F)c1	3.44
COc1ccc(C#Cc2ccc([C@H]3[C@@H](CO)N4C(=O)CN(C(=O)c5ccccc5)C[C@@H]34)cc2)cc1	1.76
CCCNC(=O)N[C@H]1C=C[C@H](CC(=O)N2CCN(C)CC2)O[C@@H]1CO	0.25
